Screening data (PubChem)
HP1b binding inh: inhibitors of HP1-beta chromodomain binding to methylated histone tails; Potency, µM (series often up to 114 µM), for inactives: at the top dose activity change, negative = inhibition, actives largely listed as inhibitors; hit rate 0.56% among 390,000; P83916; AlphaScreen HP1-beta / biotin-H3K9me3 peptide binding; further: nearly all actives have a fitted effect of over 70% in size
Target sequence (P83916 whole entry, looked up): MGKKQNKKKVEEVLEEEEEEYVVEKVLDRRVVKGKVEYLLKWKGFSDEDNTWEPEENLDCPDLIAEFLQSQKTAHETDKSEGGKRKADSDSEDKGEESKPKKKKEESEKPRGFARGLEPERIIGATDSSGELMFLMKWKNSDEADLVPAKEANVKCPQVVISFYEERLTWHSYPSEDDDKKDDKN
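AlphaScreen: HP1-beta (50 nM) preformed 30 min with biotin-H3(1-18)K9me3 peptide (50 nM) in PBS pH 7.4, 0.01% Tween-20. Compound added for 30 min at RT, then streptavidin donor/nickel chelate acceptor beads (10 ug/mL) for 30 min.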
G9a inh: G9a (human) methyltransferase inhibition; G9a H3K9 monomethylation, AlphaScreen, 2 h; Potency, µM (top dose mostly 102 µM), inactives show at the highest dose activity, negative = inhibition, hits mostly inhibitors; hit rate 8.8% among 350,000; further: on the % scale 0 is the no-effect control and ±100 the full control effect; nearly all actives have a fitted effect of over 75% in size
Target sequence (Q96KQ7 913-1193 limits assumed): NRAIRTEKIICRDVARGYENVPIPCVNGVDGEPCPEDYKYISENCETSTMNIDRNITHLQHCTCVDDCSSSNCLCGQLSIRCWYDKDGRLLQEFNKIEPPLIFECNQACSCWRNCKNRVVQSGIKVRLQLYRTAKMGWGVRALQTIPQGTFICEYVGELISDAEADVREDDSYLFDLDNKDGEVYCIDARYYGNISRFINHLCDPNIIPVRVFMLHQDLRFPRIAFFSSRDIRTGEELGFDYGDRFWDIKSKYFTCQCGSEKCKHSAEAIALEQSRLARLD
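Readings reflect AlphaScreen signal from monomethyl-H3K9 antibody detection. HMT at 20 nM; substrate b-H3K9 500 nM; cofactor SAM 20 uM; 2 h RT reaction; compounds tested as titrations in qHTS with 15 min preincubation.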
L3MBTL1 block: L3MBTL1 (human) inhibition. hit rate 0.66% among 230,000. AlphaScreen L3MBTL1–H3K9me1 peptide binding. AID 485360. Potency, µM (doses to about 57.1 µM), for the others: at the highest dose activity, negative = inhibition, hits mostly inhibitors. Q9Y468; further: on the % scale 0 is the no-effect control and ±100 the full control effect; nearly all actives have a fitted effect of over 60% in size
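L3MBTL1 50 nM + b-AHA-H3(1-15)K9me1 75 nM, 30 min RT; compound added, 30 min RT; streptavidin donor/Ni-chelate acceptor beads 10 ug/mL each final, 30 min RT dark; AlphaScreen read.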
BAZ2B inh: blocks human BAZ2B | hit rate 4.4% among 360,000 | AlphaScreen BAZ2B-H3K14Ac peptide displacement | Q9UIF8 | Potency, µM (series often up to 114 µM), for inactives: at the top dose activity change, negative = inhibition, hits mostly inhibitors; further: on the % scale 0 is the no-effect control and ±100 the full control effect; nearly all actives have a fitted effect of over 60% in size
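In this displacement format the biotinylated H3(5-23) peptide acetylated at Lys14 serves as ligand at 50 nM, with BAZ2B at 50 nM in PBS pH 7.4 containing 0.01% Tween-20. Donor and acceptor beads are 10 ug/mL final.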
Sfp PPTase inh: inhibitors of Bacillus subtilis Sfp phosphopantetheinyl transferase | hit rate 3.5% among 310,000 | Biochemical Sfp PPTase activity, qHTS | AID 1490 | Potency, µM, without a hit: largest response in the series, negative = inhibition, usual class: inhibitors | Q9F4F7;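 further: the enzyme is Sfp with the accession as filed and its product quenches rhodamine fluorescence; 0% = enzyme reaction without inhibitor and -100% = no enzyme wells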
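Reaction rates are the 30-min fluorescence difference (ex 525, em 598 nm) in wells containing 15 nM Sfp, 5 uM rhodamine-CoA and 12.5 uM BHQ-2-YbbR at pH 7.6 with 10 mM MgCl2.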
JMJD2A Tudor inh: inhibitors of human JMJD2A Tudor domain; O75164; AlphaScreen JMJD2A-Tudor / H3K4me3 peptide binding; Potency, µM (titrated, usually from 114 µM), without a hit: top-dose activity change, negative = inhibition, hits mostly inhibitors; hit rate 4.4% among 390,000; AID 504339; further: on the % scale 0 is the no-effect control and ±100 the full control effect; nearly all actives have a fitted effect of over 50% in size
Starred values were filed as active, the others as inactive; u = inconclusive; x = no result given; [ ] = another dose, or the depositor's remark. In the library only some 12% were active in any assay of this set; here they are far more common. The call rests on the fitted dose curve; in most records, active means well fitted curve in the direction sought with a large enough effect; inconclusive means small, poorly fitted or top-dose-only effect, or another doubt; inactive means no such curve, though single readings can be large; an effect the other way counts as inactive or inconclusive. Potency means the concentration at half of the fitted maximal effect.

SMILES	HP1b binding inh	G9a inh	L3MBTL1 block	BAZ2B inh	Sfp PPTase inh	JMJD2A Tudor inh
O=C(O)c1cc(N/N=C/c2ccc(N3CCOCC3)cc2)ccc1Cl	52.4%	-137.8%[59 µM]	-24.9%	u	-12.2%	-34.2%
CCCn1nnnc1NCc1ccccc1OCC	27.3%	35.5µM*	u	1.8%	6.0%	-9.1%
O=C(c1cccc(C(F)(F)F)c1)N1CCc2c([nH]c3ccccc23)C1C(F)(F)F (stereo not drawn)	23.1%	-0.8%	-11.8%	-22.1%	21.4%	-28.9%
Cc1cccc(NC(=O)CSCC(=O)Nc2ccc(N3CCOCC3)cc2N2CCOCC2)c1	23.5%	x	x	x	x	-13.2%
CCOc1ccc(N=CNc2ccc(OCC)cc2)cc1	4.9%	-7.1%	x	u	5.9%	u
Cc1nc(C(F)(F)F)c(C(=O)N/N=C(\N)c2cccnc2)s1	9.7%	28.5%	x	79.4µM*	u	28.2µM*
Cc1ccc2cccc(NC(=O)C(C)Oc3ccc(Cl)cc3Cl)c2n1 (stereo not drawn)	107.3%	59.0%[59 µM]	x	34.8%	x	39.9%
COc1ccc(C(=S)N2CCOCC2)cc1OC(=O)c1ccc([N+](=O)[O-])cc1[N+](=O)[O-]	u	39.8µM*	x	u	-15.4%	-30.3%
CS(=O)(=O)c1ccc(Sc2nc3ccccc3[nH]2)c([N+](=O)[O-])c1	-5.6%	u	-4.9%	u	-1.8%	11.2µM*
Cc1ccc(-n2c(-c3ccccc3)n[nH]c2=S)c(C)c1	41.1%	1.78µM*	-7.2%	-5.3%	-16.8%	u
COc1ccc(N2C(=O)CC(N3CCN(S(=O)(=O)c4cc(C)ccc4C)CC3)C2=O)cc1 (stereo not drawn)	31.2%	-27.8%	-2.2%	x	9.4%	-18.2%
O=C(NCCc1ccccc1Cl)c1ccc2nc3ccccc3c(=O)n2c1	40.0%	-0.2%	x	-6.4%	-21.2%	-7.0%
COc1cccc(NC(=S)NNC(=O)Cn2nc(C(F)(F)F)cc2C)c1	24.3%	11.2µM*	-11.5%	-6.4%	15.8%	0.7%
Cc1cc(NC(=O)CN2C(=O)c3ccccc3S2(=O)=O)no1	26.7%	25.1µM*	x	-15.6%	9.9%	-13.1%
O=C(/C=C\c1ccc2c(c1)OCO2)NC1CC(=O)N(c2ccc(F)cc2)C1 (stereo not drawn)	24.2%	4.3%[59 µM]	x	1.2%	x	-2.3%
O=C(Cc1ccc(Cl)cc1)N1CCN(c2ccc(F)cc2)CC1	82.9%	42.3%[0.501 µM]	x	-19.8%	-1.0%	-18.9%
CCOC(=O)c1c(C)oc2ncnc(Nc3cc(Cl)ccc3OC)c12	52.3%	1.2%[59 µM]	x	13.4%[57.1 µM]	x	-6.1%
O=C(CN1CCCCCCC1)N/N=C/c1ccc([N+](=O)[O-])o1	u	31.6µM*	u	50.1µM*	u	17.8µM*
COC(=O)c1sc(=S)n(-c2cc(F)ccc2F)c1N	u	12.1%[0.501 µM]	-1.7%	56.2µM*	50.1µM*	u
CCc1ccc2[nH]c(=O)c(CN(Cc3ccccc3)Cc3nnnn3Cc3ccco3)cc2c1	10.3%	10µM*	-2.3%	-4.8%	17.8µM*	u
CC1CCN(c2nc3ccc(C(=O)N4CCN(Cc5ccccc5)CC4)cc3s2)CC1	2.3%	70.8µM*	x	-9.0%	-7.6%	u
O=c1c2oc3ccccc3c2[nH]c(=S)n1-c1ccc(F)cc1	37.0%	50.1µM*	x	x	79.4µM*	6.4%
COc1ccc(C)cc1NC(=O)CSc1nnc(COc2ccc(Cl)cc2)n1Cc1ccco1	-1.4%	u	-13.6%	-35.1%	u	-25.7%
COc1ccc(Cl)cc1NC(=O)NC(C)c1ccncc1 (stereo not drawn)	18.6%	9.7%[59 µM]	x	1.7%	6.7%	-9.0%
Cc1cc(C(C)(C)C)cc(C)c1Cn1c2[n+](c3ccc(C(F)(F)F)cc31)CCCCC2	3.0%	-47.0%	-1.6%	0.8%	-23.8%	u
SMILES	HP1b binding inh	G9a inh	L3MBTL1 block	BAZ2B inh	Sfp PPTase inh	JMJD2A Tudor inh
O=C(N/N=C/c1cc(Br)ccc1O)C(c1ccncc1)N1CCOCC1 (stereo not drawn)	16.1%	14.5%	u	50.1µM*	2.3%	79.4µM*
Cc1ccc(O)c(CNc2cnc3ccccc3c2)c1	28.8%	8.0%	-0.3%	u	4.9%	-11.1%
O=C(NNC(=O)c1ccccc1F)c1cccc(S(=O)(=O)N2CCc3ccccc32)c1	22.5%	x	4.0%	x	x	-27.7%
Cc1cc(C(C)(C)C)ccc1OCCN(C)C	u	8.91µM*	-1.6%	28.2µM*	-23.5%	7.94µM*
CCCCn1cc[n+](C)c1	x	x	x	x	4.8%	x
Cc1ccc(C(=O)/C=C/C(=O)c2ccc(C)cc2)cc1	u	1.58µM*	12.6%	6.0%	3.16µM*	-23.1%
COC(=O)C1=C(C)NC(C)=C(C(=O)OCCNCc2ccccc2)C1c1cccc([N+](=O)[O-])c1 (stereo not drawn)	x	u	x	x	-15.1%	x
Cn1c(=O)c2cc(S(=O)(=O)NCCC(=O)N3CC=C(c4ccccc4)CC3)ccc2n(C)c1=O	29.0%	-23.5%	-2.7%	-24.8%	8.0%	-5.1%
COc1ccc(C(=O)NCc2oc(-c3ccccc3)cc2C(=O)O)cc1	2.0%	u	-2.6%[11.4 µM]	-5.8%	25.1µM*	-23.9%
CCOc1ccc2[nH]c(=O)c(CN(CCO)C(c3nnnn3C3CCCCC3)C(C)C)cc2c1 (stereo not drawn)	53.5%	u	-6.4%	0.6%	89.1µM*	-5.4%
O=C(COc1ccccc1F)Nc1ccc2nc(SCc3ccccc3)sc2c1	57.6%	6.1%[59 µM]	x	-10.1%	x	15.9%
CCOc1ccc2c(c1)C(NC(C)=O)C(=O)N2CCN1CCOCC1 (stereo not drawn)	22.1%	15.8µM*	x	10µM*	u	14.1µM*
CCCCNC(=O)C1CCN(C/C(C)=C/c2ccccc2)CC1	-9.4%	u	-5.7%	50.1µM*	-15.6%	6.31µM*
NC(=O)c1ccc2nc(-c3ccc(Oc4ccc(Cl)cc4)cc3)[nH]c2c1	x	x	x	x	-16.1%	x
CC(C)(C)c1cc(Cl)ccc1OCCn1ccnc1	u	x	-2.8%	39.8µM*	-28.5%	5.01µM*
Cc1cccc(NC(=O)c2cc(S(=O)(=O)NCc3ccc4c(c3)OCO4)ccc2F)c1C	19.6%	-26.4%[59 µM]	x	0.3%	x	-15.0%
C/C(=N/OC(=O)c1c(-c2ccccc2Cl)noc1C)c1cnccn1	62.8%	5.0%	0.4%	0.4%	6.8%	-10.3%
Brc1ccc(OCc2ccccc2)c(CNCc2ccncc2)c1	14.1%	-36.9%[0.0925 µM]	2.8%	79.4µM*	79.4µM*	u
CCOc1ccc(C2NC(=O)C(C#N)=C(S)N2c2ccc(C)cc2)cc1OC (stereo not drawn)	22.4%	u	x	-27.2%	44.7µM*	-17.9%
